Reference: PubChem BioAssay (EPA / NIEHS)
Results filed as inconclusive are left out. The source made the active and inactive calls. The calls were made as follows, unless noted: active = hit-call score of the fitted dose curve at least 0.9, where 1 is the maximum; inactive = score below 0.9.

Experiments:
[1] = ATG_M_06_TRANS: Attagene TRANS-FACTORIAL HepG2 Assay for M06 Transcription Factor (Internal Marker) (AID 2282983; active = hit-call score of the fitted dose curve at least 0.9, where 1 is the maximum); conditions: HepG2 Attagene TRANS M06 internal marker reporter
How it was run: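 Multi-reporter-transfected HepG2, 24 h treatment; reporter transcripts quantified via RT-PCR, primer-extension labelling and CE. DMSO-normalized gain-of-signal fit.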

[2] = ATG_M_32_TRANS: Attagene TRANS-FACTORIAL HepG2 Assay for M32 Transcription Factor (Internal Marker) (AID 2282984; active = hit-call score of the fitted dose curve at least 0.9, where 1 is the maximum;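 also: transcript level of a background control reporter unit measured by RT-PCR and capillary electrophoresis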); conditions: HepG2 Attagene TRANS M32 internal marker reporter
How it was run: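 After 24 h dosing of transfected HepG2 cells, total RNA was reverse-transcribed, reporter sequences PCR-amplified, 6-FAM labelled by primer extension and HpaI-digested before capillary electrophoresis. Signal increase over DMSO was fitted.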

[3] = molecular target: Nuclear receptor subfamily 4 group A member 2 (Homo sapiens) (UniProt P43354); test: ATG_NURR1_TRANS: Attagene TRANS-FACTORIAL HepG2 Assay for human Nuclear Receptor Related Protein 1 (NURR1) (AID 2282985; active = hit-call score of the fitted dose curve at least 0.9, where 1 is the maximum); conditions: HepG2 Attagene TRANS reporter, mRNA readout
How it was run: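 Chimeric NR-Gal4 fusion activity measured in HepG2 after 24 h treatment. Reporter transcripts detected by RT-PCR and capillary electrophoresis fluorescence; positive-direction curve fitting against DMSO.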

[4] = molecular target: Transcriptional activator Myb (Homo sapiens) (UniProt P10242); test: ATG_Myb_CIS: Attagene CIS-FACTORIAL HepG2 Assay for human Myeloblastosis (Myb) Proto-Oncogene Transcription Factor (AID 2282986); conditions: HepG2 Attagene CIS-FACTORIAL Myb reporter transcription; actives raise or lower the signal
How it was run: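 HepG2 cells were transiently transfected with cis-regulated multiple reporter transcription units reflecting endogenous Myb activity, then exposed to compound for 24 hours. Reporter mRNA was measured by RT-PCR with capillary electrophoresis; bidirectional fitting versus DMSO baseline.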

[5] = molecular target: Nuclear respiratory factor 1 (Homo sapiens) (UniProt Q16656); test: ATG_NRF1_CIS: Attagene CIS-FACTORIAL HepG2 Assay for human Nuclear Respiratory Factor 1 (NRF1) Orphan Gene (AID 2282987); conditions: HepG2 NRF1 cis-element reporter, Attagene multiplex; actives raise or lower the signal
How it was run: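 HepG2 cells transiently transfected with multiple reporter transcription units under cis-regulatory promoter control, so endogenous transcription-factor activity is read. After 24 h compound exposure, reporter mRNA quantified by RT-PCR, fluorescent labelling, HpaI digestion and capillary electrophoresis; bidirectional fitting versus DMSO.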

[6] = ATG_NFI_CIS: Attagene CIS-FACTORIAL HepG2 Assay for human Nuclear Factor I (NFI) (AID 2282989); conditions: HepG2 cis-regulatory reporter, NFI response element transcription; actives raise or lower the signal
How it was run: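 Endogenous TF activity in HepG2 cells transiently transfected with cis-element-driven multiplexed reporter units, read 24 h after dosing. Reporter mRNA quantified by RT-PCR, 6-FAM labelling, HpaI digestion and capillary electrophoresis; bidirectional fit versus DMSO.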

[7] = molecular target: Myc proto-oncogene protein (Homo sapiens) (UniProt P01106); test: ATG_Myc_CIS: Attagene CIS-FACTORIAL HepG2 Assay for human Myelocytomatosis (Myc) Proto-Oncogene Transcription Factor (AID 2282990); conditions: HepG2, Attagene cis-reporter transcription factor activity; actives raise or lower the signal
How it was run: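 Multiplexed cis-reporter transcription in HepG2 cells after 24 h chemical treatment. Reporter mRNA measured by RT-PCR and capillary electrophoresis fluorescence; activity fitted bidirectionally against DMSO control.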

[8] = ATG_NF_kB_CIS: Attagene CIS-FACTORIAL HepG2 Assay for human Nuclear Factor Kappa B (NF-kB) (AID 2282991); conditions: HepG2 Attagene cis-factorial NF-kB reporter mRNA; actives raise or lower the signal
How it was run: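 HepG2 cells transiently transfected with multiplexed cis-element reporter units measuring endogenous transcription factor activity; reporter mRNA read 24 h after dosing by RT-PCR, fluorescent labelling, HpaI digestion and capillary electrophoresis. Bidirectional fit against DMSO baseline.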

[9] = ATG_NRF2_ARE_CIS: Attagene CIS-FACTORIAL HepG2 Assay for human Nuclear Factor Erythroid 2 Related Factor 2 (NFR2) response to Antioxidant Response Elements (ARE) (AID 2282992); conditions: HepG2 Attagene ARE/NRF2 reporter, transcription factor activity; actives raise or lower the signal
How it was run: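 Endogenous transcription factor activity read out as reporter transcript levels (RT-PCR plus capillary electrophoresis, fluorescence) in transiently transfected HepG2 cells. Measured at 24 h after dosing; gain or loss of signal fitted versus DMSO.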

[10] = ATG_Oct_MLP_CIS: Attagene CIS-FACTORIAL HepG2 Assay for human Octamer-Binding Transcription Factor (Oct) (AID 2282993); conditions: HepG2 Attagene cis-factorial Oct reporter, mRNA; actives raise or lower the signal
How it was run: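 HepG2 cells transiently transfected with cis-element-driven reporter transcription units (endogenous TF activity); 24 h compound exposure. Reporter mRNA quantified by RT-PCR, 6-FAM labelling, HpaI digestion and capillary electrophoresis; bidirectional fit versus DMSO baseline.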

[11] = molecular target: Cellular tumor antigen p53 (Homo sapiens) (UniProt P04637); test: ATG_p53_CIS: Attagene CIS-FACTORIAL HepG2 Assay for human p53 Transcription Factor (AID 2282994); conditions: HepG2 p53 cis-element reporter, Attagene mRNA; actives raise or lower the signal
How it was run: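 Endogenous p53 activity read in transiently transfected HepG2 from a cis-element-driven reporter transcript after 24 h exposure. RNA reverse-transcribed, PCR-amplified, fluorescently labelled and sized by capillary electrophoresis; gain or loss fitted against DMSO baseline.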

[12] = molecular target: Hepatocyte nuclear factor 4-alpha (Homo sapiens) (UniProt P41235); test: ATG_HNF4a_TRANS: Attagene TRANS-FACTORIAL HepG2 Assay for human Hepatocyte Nuclear Factor 4 alpha (HNF4a) (AID 2282982; active = hit-call score of the fitted dose curve at least 0.9, where 1 is the maximum); conditions: HepG2 HNF4a transactivation reporter, mRNA readout
How it was run: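 In this trans-factorial format, a chimeric HNF4a-GAL4 fusion drives a GAL4-UAS reporter in transfected HepG2 liver cells. After 24 h treatment, reporter mRNA induction is measured by RT-PCR with capillary electrophoresis, relative to DMSO.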

[13] = BSK_3C_TissueFactor: BioMAP Diversity Plus: 3C Assay for Tissue Factor Biomarker Activity (AID 2282997); conditions: BioMAP 3C HUVEC, tissue factor biomarker readout; actives raise or lower the signal
How it was run: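 In this endothelial system, HUVEC are treated for 24 h and Tissue Factor is assessed by ELISA, normalised to DMSO.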

[14] = BSK_3C_uPAR: BioMAP Diversity Plus: 3C Assay for Urokinase-type plasminogen activator receptor (uPAR) Biomarker Activity (AID 2282998); conditions: BioMAP 3C HUVEC, uPAR biomarker ELISA; actives raise or lower the signal
How it was run: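 Primary human umbilical vein endothelial cells, 3C system; surface uPAR measured by ELISA 24 h after dosing. Cytotoxicity via SRB total protein in parallel cultures; bidirectional fit against DMSO.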

[15] = BSK_3C_VCAM1: BioMAP Diversity Plus: 3C Assay for Vascular cell adhesion molecule 1 (VCAM1) Biomarker Activity (AID 2282999); conditions: BioMAP 3C HUVEC, VCAM1 ELISA, cytokine-stimulated; actives raise or lower the signal
How it was run: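 Vascular primary endothelium (human umbilical vein) was exposed to chemicals and assayed 24 h later. VCAM-1 levels came from ELISA, with DMSO serving as baseline for bidirectional fitting.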

[16] = BSK_4H_Eotaxin3: BioMAP Diversity Plus: 4H Assay for Eotaxin 3 Biomarker Activity (AID 2283000); conditions: primary human endothelial cells (HUVEC); actives raise or lower the signal;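 also: CCL26 protein level quantified by ELISA in parallel with SRB cytotoxicity check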
How it was run: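 ELISA quantitation of CCL26 (Eotaxin-3) protein from chemically dosed human vascular endothelial cells at 24 h; increases and decreases both scored relative to DMSO-treated baseline.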

Measured: AC50

Chain of Hepatocyte nuclear factor 4-alpha (Homo sapiens) (P41235 whole entry, looked up, the tested form may be a part): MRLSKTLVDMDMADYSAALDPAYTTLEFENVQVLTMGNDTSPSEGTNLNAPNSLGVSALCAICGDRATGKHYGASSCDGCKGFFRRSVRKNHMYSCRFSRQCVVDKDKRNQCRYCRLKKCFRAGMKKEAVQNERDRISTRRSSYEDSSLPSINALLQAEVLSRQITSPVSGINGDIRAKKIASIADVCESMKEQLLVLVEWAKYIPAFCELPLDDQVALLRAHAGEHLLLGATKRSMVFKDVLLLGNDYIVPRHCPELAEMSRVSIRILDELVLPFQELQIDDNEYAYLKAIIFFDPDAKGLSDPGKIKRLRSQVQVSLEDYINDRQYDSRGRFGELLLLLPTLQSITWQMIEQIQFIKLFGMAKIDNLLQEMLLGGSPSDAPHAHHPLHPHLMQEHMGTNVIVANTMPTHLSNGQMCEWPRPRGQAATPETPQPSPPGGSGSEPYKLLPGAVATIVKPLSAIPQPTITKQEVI
Chain of Nuclear respiratory factor 1 (Homo sapiens) (Q16656 whole entry, looked up): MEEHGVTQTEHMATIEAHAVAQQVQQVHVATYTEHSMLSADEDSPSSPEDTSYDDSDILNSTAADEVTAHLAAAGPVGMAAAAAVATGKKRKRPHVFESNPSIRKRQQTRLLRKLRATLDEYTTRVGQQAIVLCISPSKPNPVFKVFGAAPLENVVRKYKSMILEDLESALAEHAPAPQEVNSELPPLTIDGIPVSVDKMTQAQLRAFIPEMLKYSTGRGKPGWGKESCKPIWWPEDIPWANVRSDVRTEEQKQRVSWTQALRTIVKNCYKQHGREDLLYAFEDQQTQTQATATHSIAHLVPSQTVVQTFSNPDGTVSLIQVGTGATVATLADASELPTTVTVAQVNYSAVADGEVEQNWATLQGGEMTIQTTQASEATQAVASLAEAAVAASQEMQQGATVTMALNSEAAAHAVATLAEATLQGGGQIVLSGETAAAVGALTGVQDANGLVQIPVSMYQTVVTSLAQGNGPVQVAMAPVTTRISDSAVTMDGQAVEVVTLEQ
Chain of Cellular tumor antigen p53 (Homo sapiens) (P04637 whole entry, looked up): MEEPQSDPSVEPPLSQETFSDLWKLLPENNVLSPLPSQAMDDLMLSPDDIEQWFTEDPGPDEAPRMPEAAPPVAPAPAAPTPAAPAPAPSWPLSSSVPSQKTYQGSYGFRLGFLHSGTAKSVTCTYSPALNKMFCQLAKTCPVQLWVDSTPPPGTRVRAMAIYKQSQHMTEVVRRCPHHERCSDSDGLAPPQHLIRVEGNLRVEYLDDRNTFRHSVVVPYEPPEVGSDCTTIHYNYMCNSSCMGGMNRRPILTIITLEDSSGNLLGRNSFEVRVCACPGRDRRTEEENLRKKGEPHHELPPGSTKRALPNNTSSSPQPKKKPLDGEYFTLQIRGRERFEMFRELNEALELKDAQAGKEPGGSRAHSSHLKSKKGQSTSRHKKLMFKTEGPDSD
Chain of Transcriptional activator Myb (Homo sapiens) (P10242 whole entry, looked up): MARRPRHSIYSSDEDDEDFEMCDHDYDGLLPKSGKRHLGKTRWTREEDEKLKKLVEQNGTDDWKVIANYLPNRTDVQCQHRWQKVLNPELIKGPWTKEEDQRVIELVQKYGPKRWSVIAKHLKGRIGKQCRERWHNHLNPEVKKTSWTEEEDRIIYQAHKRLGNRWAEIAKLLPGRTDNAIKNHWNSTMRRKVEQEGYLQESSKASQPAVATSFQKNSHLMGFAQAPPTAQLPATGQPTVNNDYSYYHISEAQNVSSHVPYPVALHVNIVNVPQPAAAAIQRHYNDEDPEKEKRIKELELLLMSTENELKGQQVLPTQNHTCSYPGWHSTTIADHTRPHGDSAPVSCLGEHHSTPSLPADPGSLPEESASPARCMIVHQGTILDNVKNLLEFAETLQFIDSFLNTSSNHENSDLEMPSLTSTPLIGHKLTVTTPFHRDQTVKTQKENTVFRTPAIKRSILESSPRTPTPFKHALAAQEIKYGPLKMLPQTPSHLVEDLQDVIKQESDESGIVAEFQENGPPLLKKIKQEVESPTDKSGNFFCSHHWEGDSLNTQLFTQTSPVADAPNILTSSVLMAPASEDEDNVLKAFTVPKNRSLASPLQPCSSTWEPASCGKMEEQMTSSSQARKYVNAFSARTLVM
Chain of Nuclear receptor subfamily 4 group A member 2 (Homo sapiens) (P43354 whole entry, looked up, the tested form may be a part): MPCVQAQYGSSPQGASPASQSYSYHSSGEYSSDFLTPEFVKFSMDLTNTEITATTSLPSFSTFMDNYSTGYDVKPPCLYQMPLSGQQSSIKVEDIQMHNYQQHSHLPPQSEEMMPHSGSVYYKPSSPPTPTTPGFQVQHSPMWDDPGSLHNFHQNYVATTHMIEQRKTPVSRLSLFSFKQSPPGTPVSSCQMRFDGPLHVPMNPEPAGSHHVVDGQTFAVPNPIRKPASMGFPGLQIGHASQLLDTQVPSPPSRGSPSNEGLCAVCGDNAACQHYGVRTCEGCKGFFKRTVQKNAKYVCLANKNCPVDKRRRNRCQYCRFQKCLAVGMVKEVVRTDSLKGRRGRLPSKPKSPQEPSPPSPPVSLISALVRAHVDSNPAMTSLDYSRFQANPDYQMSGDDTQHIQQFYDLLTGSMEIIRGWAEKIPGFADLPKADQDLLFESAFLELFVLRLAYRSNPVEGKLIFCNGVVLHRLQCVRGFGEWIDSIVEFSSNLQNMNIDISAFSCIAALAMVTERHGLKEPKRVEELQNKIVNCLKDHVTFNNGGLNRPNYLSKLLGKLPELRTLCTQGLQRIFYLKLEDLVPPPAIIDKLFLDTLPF
Chain of Myc proto-oncogene protein (Homo sapiens) (P01106 whole entry, looked up): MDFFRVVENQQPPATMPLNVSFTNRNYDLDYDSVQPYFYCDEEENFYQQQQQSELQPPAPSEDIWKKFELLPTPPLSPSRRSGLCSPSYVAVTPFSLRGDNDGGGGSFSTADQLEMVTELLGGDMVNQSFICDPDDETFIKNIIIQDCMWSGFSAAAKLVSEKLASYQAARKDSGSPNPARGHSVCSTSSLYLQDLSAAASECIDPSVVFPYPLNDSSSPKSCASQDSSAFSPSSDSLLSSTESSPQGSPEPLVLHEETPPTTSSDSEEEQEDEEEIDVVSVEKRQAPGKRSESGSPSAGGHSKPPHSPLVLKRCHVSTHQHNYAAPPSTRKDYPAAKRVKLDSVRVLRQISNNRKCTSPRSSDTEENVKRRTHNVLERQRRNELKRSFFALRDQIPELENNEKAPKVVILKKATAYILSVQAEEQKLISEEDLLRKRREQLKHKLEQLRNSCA

CC1(CO)CN(c2ccccc2)NC1=O (stereo unspecified)
not listed: [12] | [13] | [14] | [15] | [16]
inactive: all other assays above

Nc1ccc(S(N)(=O)=O)cc1
inactive: [1] | [3] | [4] | [5] | [7] | [9] | [10] | [11]

CO[Si](CCCn1c(=O)n(CCC[Si](OC)(OC)OC)c(=O)n(CCC[Si](OC)(OC)OC)c1=O)(OC)OC
not listed: [2] | [3] | [13] | [14] | [15] | [16]
inactive: all other assays above

CC(C)Oc1ccccc1O
not listed: [2] | [12]
inactive: all other assays above

CCCCCCCCCCCCCCCC(=O)O
not listed: [12] | [13] | [14] | [15] | [16]
inactive: all other assays above

O=c1oc(=O)c2cc3c(=O)oc(=O)c3cc12
not listed: [2] | [11] | [13] | [14] | [15] | [16]
inactive: all other assays above

CCCC(=O)OCCC(C)CCC=C(C)C (stereo unspecified)
active: [8] 72 µM | [9] 78.7 µM | [10] 100 µM
inactive: [12] | [1] | [4] | [5] | [6] | [7]

CCOc1ccccc1OCC
inactive: [12] | [1] | [4] | [5] | [7] | [9] | [10] | [11]

CCCCCC(=O)OCCc1ccccc1
inactive: [1] | [2] | [4] | [5] | [6] | [7] | [9] | [10] | [11]

CC(=O)[O][Al][O]C(C)=O
inactive: [1] | [3] | [4] | [5] | [6] | [7] | [9] | [10]

CC[Si](OC(C)=O)(OC(C)=O)OC(C)=O
not listed: [2] | [3]
inactive: all other assays above

CC(=O)Nc1ccccc1O
not listed: [2] | [6] | [12]
inactive: all other assays above

CNCCO
inactive: [12] | [1] | [3] | [5] | [6] | [7] | [9] | [10] | [11]

O=C(O)Cc1cccc2ccccc12
not listed: [13] | [14] | [15] | [16]
inactive: all other assays above

O=C[C@H](O)[C@H](O)[C@H](O)CO
inactive: [1] | [3] | [4] | [5] | [7] | [9] | [10] | [11]

COc1ccc(Cl)cc1C
inactive: [1] | [2] | [5] | [6] | [7] | [9] | [10] | [11]

CCCCCNCCCCC
inactive: [12] | [1] | [4] | [5] | [6] | [7] | [9] | [10] | [11]
